Reference: PubChem BioAssay (EPA / NIEHS)
Several values for one entry are separate records, joined by “and”; a condition that tells them apart may be missing. Identical values can stand only once. Records with an inconclusive call do not appear. The source holds several records for some structures; these can differ, active in one and inactive in another. Activity calls are given as the source filed them. The calls were made as follows: active = hit-call score of the fitted dose curve at least 0.9, where 1 is the maximum; inconclusive = response in the unintended direction; inactive = score below 0.9.

What follows are compounds tested against mouse Estrogen Receptor alpha (Era), Esr1 (gene 13982) (UniProt P19785) (assay: NVS_NR_mERa: NovaScreen (NVS) Nuclear Receptor Binding Assay for mouse Estrogen Receptor alpha (Era) (AID 2283378);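 also: hit means loss of bound radioligand signal relative to DMSO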).
mouse Estrogen Receptor alpha (Era), Esr1 (gene 13982), sequence (P19785 whole entry, looked up): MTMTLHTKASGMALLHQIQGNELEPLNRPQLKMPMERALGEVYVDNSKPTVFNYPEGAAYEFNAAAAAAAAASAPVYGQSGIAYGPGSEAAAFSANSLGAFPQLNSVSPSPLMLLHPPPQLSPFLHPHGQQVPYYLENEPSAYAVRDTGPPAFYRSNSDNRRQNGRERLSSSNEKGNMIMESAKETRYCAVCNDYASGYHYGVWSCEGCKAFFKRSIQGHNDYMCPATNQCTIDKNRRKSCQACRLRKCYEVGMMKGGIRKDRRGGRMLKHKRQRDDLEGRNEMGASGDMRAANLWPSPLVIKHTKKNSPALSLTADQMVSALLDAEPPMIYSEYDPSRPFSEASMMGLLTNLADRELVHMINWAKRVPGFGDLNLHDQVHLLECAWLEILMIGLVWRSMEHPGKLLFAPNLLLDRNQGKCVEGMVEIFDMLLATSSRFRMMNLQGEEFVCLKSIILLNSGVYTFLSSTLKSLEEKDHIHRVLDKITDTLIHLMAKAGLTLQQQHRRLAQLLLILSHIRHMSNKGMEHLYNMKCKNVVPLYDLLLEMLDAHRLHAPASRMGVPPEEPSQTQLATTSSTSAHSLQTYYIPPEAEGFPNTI
Procedure: NVS_NR_mERa is a biochemical, single-readout assay that uses extracted gene-proteins in a cell-free assay. Measurements were taken 18 hours after chemical dosing in a 96-well plate.NVS_NR_mERa is one of one assay component(s) measured or calculated from the NVS_NR_mERa assay. It is designed to make measurements of radioligand binding, a form of binding reporter, as detected with scintillation counting signals by Filter-based radiodetection technology.Data from the assay component NVS_NR_mERa was analyzed into 1 assay endpoint. This assay endpoint, NVS_NR_mERa, was analyzed in the positive analysis fitting direction relative to DMSO as the negative control and baseline of activity. Using a type of binding reporter, loss-of-signal activity can be used to understand changes in the binding as they relate to the gene Esr1. Furthermore, this assay endpoint can be referred to as a primary readout, because the performed assay has only produced 1 assay endpoint. To generalize the intended target to other relatable targets, this assay endpoint is annotated to the nuclear receptor intended target family, where the subfamily is steroidal.
Binding assays used specific radioligands (tritiated, iodinated) with non-radioactive competitive displacement ligands in agonist or antagonist protocols (as indicated) and various reference compounds and inhibitors to titrate specific binding to receptors and transporters. Most enzyme assays (CYPs, kinases, phosphatases, proteases, HDACs) used recombinant protein and specific substrates (fluorescence mostly, some colorimetric and radioactive) and inhibitors, followed by a biochemical separation of substrate and product. All assays for the biochemical HTS were initially run in duplicate at a single concentration (10 uM for CYP450 assays and 25 uM for all others). […] Each assay was run with positive and negative controls, and concurrent controls on every plate. The follow-up (secondary) screen tested active chemical-pairs in concentration series, as well as a few additional assays not tested in the primary screen, some selected negative inactives, and several cases re-run in the concentration series for confirmatory purposes.

| Structure (SMILES) | AC50 | outcome |
| --- | --- | --- |
| CCN(CC)CCNc1ccc(CNC=O)c2sc3ccc(OC)cc3c(=O)c12 | 1.37 µM (active) |  |
| C[C@@H]1C[C@H]2[C@@H]3CCC4=CC(=O)C=C[C@]4(C)[C@@]3(F)[C@@H](O)C[C@]2(C)[C@@]1(O)C(=O)COP(=O)(O)O |  | inactive |
| CCCCCCCCCCCCN1CCCC1=O |  | inactive |
| CC[C@H](c1ccc(O)cc1)[C@@H](CC)c1ccc(O)cc1 | 1.52 nM (active) and 2.29 nM (active) and 4.85 nM (active) | inactive |
| O=C(O)Cc1cc(I)c(Oc2cc(I)c(O)c(I)c2)c(I)c1 |  | inactive |
| CC#C[C@]1(O)CC[C@H]2[C@@H]3CCC4=CC(=O)CCC4=C3[C@@H](c3ccc(N(C)C)cc3)C[C@@]21C | 0.289 µM (active) | inactive |
| CCc1nn(C2CCCCC2)c2cc(C3(C#N)CCC(C(=O)O)CC3)ccc12 (configuration not stated) |  | inactive |
| OC1CCCCC1 |  | inactive |
| O=C(O)c1ccccc1C(c1ccc(O)cc1)c1ccc(O)cc1 | 7.92 µM (active) and 7.1 µM (active) | inactive |
| CCCOC(=O)c1ccc(O)cc1 | 25 µM (active) |  |
| O=C1OC2(c3ccccc31)c1cc(Br)c(O)c(Br)c1Oc1c2cc(Br)c(O)c1Br |  | inactive |
| C=C(C)C(=O)OCCC(F)(F)C(F)(F)C(F)(F)C(F)(F)C(F)(F)C(F)(F)F |  | inactive |
| COCC(C)O (configuration not stated) | 11.5 µM (active) |  |
| CCCOc1sc(C(=O)N2CCC(c3cc(CN)ccc3F)CC2)c(C)c1Br | 5.52 µM (active) |  |
| CCCCCCCCCCCCc1ccccc1S(=O)(=O)O | 18 µM (active) |  |
| O=[N+]([O-])c1ccc(O)cc1 |  | inactive |
| O=c1c(-c2ccc(O)cc2)coc2cc(O)ccc12 | 421 nM (active) [middle of 4 runs] |  |
| CC(=O)NC1(c2cccc(F)c2)CCN(CC[C@@]2(c3ccc(Cl)c(Cl)c3)CN(c3ccccc3)C(=O)CO2)CC1 |  | inactive |
| CCC(C)(C)C1CCC(O)CC1 (configuration not stated) | 6.46 µM (active) | inactive |
| c1ccc2cc3c(ccc4ccccc43)cc2c1 |  | inactive |
| OCCC(F)(F)C(F)(F)C(F)(F)C(F)(F)C(F)(F)C(F)(F)C(F)(F)C(F)(F)F |  | inactive |
| OC1CCC(C2CCCCC2)CC1 (configuration not stated) |  | inactive |
| CCCCCCCCCCCCCC[N+](C)(C)C | 14.3 µM (active) |  |
